12-LOX inh – inhibitors of human 12S-lipoxygenase ALOX12 | AID 1671190 | P18054 | purified 12hLO, xylenol orange hydroperoxide absorbance | 580,000 tested, 1.1% active | Potency, µM (doses to about 108 µM), for inactives: at the highest dose activity change, negative = inhibition, actives largely listed as inhibitors; further: on the % scale 0 is the no-effect control and ±100 the full control effect
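Hydroperoxide product was detected by ferrous iron/xylenol orange as the 573 to 405 nm absorbance ratio. Arachidonic acid at 40 uM (final) was turned over for 30 min at room temperature by 150 nM human 12hLO, pH 7.0 Hepes buffer, after 15 min compound preincubation.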
HP1b chromo inh – blocks HP1-beta chromodomain binding to methylated histone tails; 390,000 tested, 0.56% active; P83916; AlphaScreen HP1-beta / biotin-H3K9me3 peptide binding; Potency, µM (doses to about 114 µM), without a hit: top-dose activity change, negative = inhibition, most hits filed as inhibitors; further: nearly all actives have a fitted effect of over 70% in size
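Compound inhibition of the preformed complex between 50 nM HP1-beta and 50 nM biotinylated H3K9me3 peptide was read by AlphaScreen. Buffer was PBS pH 7.4 with 0.01% Tween-20. Incubations ran 30 min at room temperature, with 10 ug/mL donor/acceptor beads.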
JMJD2A Tudor – JMJD2A Tudor domain (human) inhibition | AlphaScreen JMJD2A-Tudor / H3K4me3 peptide binding | Potency, µM (series often up to 114 µM), for inactives: at the highest dose activity change, negative = inhibition, actives largely listed as inhibitors | 390,000 tested, 4.4% active | AID 504339; further: on the % scale 0 is the no-effect control and ±100 the full control effect; nearly all actives have a fitted effect of over 50% in size
G9a block – blocks human histone lysine methyltransferase G9a; Q96KQ7; Potency, µM (highest dose often 102 µM), inactives show at the top dose activity, negative = inhibition, hits mostly inhibitors; G9a H3K9 monomethylation, AlphaScreen, 2 h; AID 504332; 350,000 tested, 8.8% active; further: on the % scale 0 is the no-effect control and ±100 the full control effect; nearly all actives have a fitted effect of over 75% in size
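AlphaScreen detection with an anti-monomethyl H3K9 antibody quantified product after a 2 h room-temperature reaction containing 500 nM biotinylated H3K9 peptide, 20 µM SAM and 20 nM enzyme, which had been preincubated 15 min with compound.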
PLK1 PBD block – inhibitors of human PLK1 polo-box domain binding. Plk1 PBD binding of FITC phosphopeptide, fluorescence polarization. Potency, µM, without a hit: max response, negative = inhibition, actives largely listed as inhibitors. AID 720504. 360,000 tested, 2.8% active. P53350; further: series mostly up to about 57 µM; on the % scale 0 is the no-effect control and ±100 the full control effect; nearly all actives have a fitted effect of over 65% in size
BAZ2B block – BAZ2B (human) inhibition | AID 504333 | Potency, µM (series often up to 114 µM), inactives show at the top dose activity change, negative = inhibition, hits mostly inhibitors | AlphaScreen BAZ2B-H3K14Ac peptide displacement | 360,000 tested, 4.4% active; further: on the % scale 0 is the no-effect control and ±100 the full control effect; nearly all actives have a fitted effect of over 60% in size
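Complex of BAZ2B and biotin-H3K14Ac (50 nM apiece) forms over 30 min at RT, then faces library compounds up to 110 uM for another 30 min; AlphaScreen beads added, 20 min dark incubation, luminescence read.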
Starred values were filed as active, the others as inactive; i = inactive; ? = inconclusive; / = no result given; [ ] = another dose, or the depositor's remark. The list is not random: actives were taken first. Their share in the collection is about 9%. The call rests on the fitted dose curve; in most records, active means well fitted curve in the direction sought with a large enough effect; inconclusive means small, poorly fitted or top-dose-only effect, or another doubt; inactive means no such curve, though single readings can be large; an effect the other way counts as inactive or inconclusive. Potency means the concentration at half of the fitted maximal effect.

SMILES	12-LOX inh	HP1b chromo inh	JMJD2A Tudor	G9a block	PLK1 PBD block	BAZ2B block
CCn1c(SCC(=O)NC2CCCC2)nnc1-c1c[nH]c2ccccc12	4.0%	27.9%	-6.9%	4.8%[59 µM]	-5.2%	9.5%
O=C(OCc1ccccc1)N1CCC2CC1c1cc(N3CCN(C(=S)NCCc4ccccc4)CC3)ccc12 (configuration not stated)	20µM*	/	/	/	-9.8%	/
Cc1ccc(S(=O)(=O)N2CC(O)CC2C(=O)OCc2nc3sc(C)c(C)c3c(=O)[nH]2)cc1 (configuration not stated)	?	27.0%	0.4%	3.98µM*	-3.4%	-1.6%
COc1ccc(OC)c(C2=NS(=O)(=O)N(C)C(C(=O)NCc3cccs3)=C2)c1	?	-6.6%	22.4µM*	-2.1%	26.7µM*	-29.8%
N#Cc1c(Nc2cccc(F)c2)sc(C(=O)c2ccc(Cl)cc2)c1N	44.7µM*	5.3%	-15.3%	11.2µM*	/	?
N#Cc1ccc(OCC(=O)NCCCn2ccnc2)cc1	-16.5%	8.6%[57 µM]	63.1µM*	/	-8.8%	/
CCN(c1ccccc1C)S(=O)(=O)c1nnc(NC(=O)c2ccccc2C)s1	0.0%	-9.9%	?	2.51µM*	/	?
CC(=O)c1ccc2noc(-c3cccc(C)c3)c2c1	-16.7%	31.5%	1.4%	17.8µM*	-6.4%	-1.0%
COc1cccc(N/C=C/C(=O)c2ccc(Br)cc2)c1	-20.7%	79.8%	6.8%	/	-1.5%	/
CCO[C@@H]1OC(C(=O)NCc2ccccc2)=C[C@H](c2ccccc2)[C@H]1CCCO	-20.1%	15.5%	-13.7%	-36.7%[59 µM]	2.0%	-3.8%
C=CCOc1c(OC)cc(/C=N/Nc2cccc(C(=O)O)c2)c(Br)c1Br	?	?	56.2µM*	10µM*	29.9µM*	39.8µM*
COc1ccc(Nc2nc(-c3sc(N)nc3C)cs2)cc1	?	?	50.1µM*	?	?	14.1µM*
O=C(NCc1ccccc1Cl)c1cc(=O)[nH]c2ccc(S(=O)(=O)N3CCCCC3)cc12	-27.9%	38.6%	-5.1%	8.7%[59 µM]	/	-23.5%
O=C(O)c1ccc(N/N=C/c2cn(Cc3ccccc3F)c3ccccc23)cc1	-19.2%	-16.0%	56.2µM*	1.9%[12.7 µM]	29.9µM*	39.8µM*
O=C(NC(=S)Nc1ccccn1)c1ccco1	?	21.8%	?	-7.3%	1.1%	2.1%
N#C[C@H]1[C@H](c2ccccc2)[C@](C#N)(C(=O)c2ccccc2)[C@@H]2C=Cc3ccccc3N21	/	/	/	25.1µM*	/	28.2µM*
COc1ccc(N2CCN(C(=O)C3CC(O)CN3S(=O)(=O)c3ccc([N+](=O)[O-])cc3)CC2)cc1 (configuration not stated)	?	25.4%	-10.3%[57.1 µM]	44.7µM*	-7.4%	-11.0%
N/C(=N\OC(=O)c1ccccc1[N+](=O)[O-])c1ccccn1	5.4%	8.9%	-20.3%[57.1 µM]	3.16µM*	-7.8%	-30.5%
CCCCN(C(=O)c1cccc(N2C(=O)c3ccccc3C2=O)c1)c1c(N)n(CC(C)C)c(=O)[nH]c1=O	5.5%	48.8%	-6.4%	-11.3%[12.7 µM]	1.6%	-4.7%
CC(NC(=O)CSc1nc2nc[nH]c2c(=O)[nH]1)c1ccccc1 (configuration not stated)	1.1%	/	/	/	/	/
Nc1cccc(Nc2ncnc3ccccc23)c1	0.0%	20.3%	4.4%	-14.3%[0.501 µM]	5.5%	50.1µM*
C#CCOCCOCCOCCNc1nc(N2CCN(C(=O)[C@H](CO)n3cc([C@@H](N)C(C)C)nn3)CC2)nc(N2CCN(C(=O)[C@H](CCCCN)n3cc([C@@H](N)[C@H](C)CC)nn3)CC2)n1	-3.2%	38.6%	-4.3%	/	-3.7%	/
N/C(=N\OC(=O)c1ccccc1[N+](=O)[O-])c1cccnc1	?	38.2%	-9.5%	?	-2.6%	10.9%
COC(=O)COc1ccc(S(=O)(=O)N2CCN(c3ccccc3F)CC2)cc1C	-4.4%	33.0%	-4.5%	-2.8%[59 µM]	-2.0%	-2.9%
Cc1ccc(CN(C)C(=O)c2cc(Br)c(Br)s2)o1	?	33.7%	-10.7%	44.7µM*	-20.7%	3.1%
SMILES	12-LOX inh	HP1b chromo inh	JMJD2A Tudor	G9a block	PLK1 PBD block	BAZ2B block
Clc1ccc(C2Cn3nnc(-c4nc(-c5ccsc5)no4)c3CO2)cc1 (configuration not stated)	43.0%	/	/	/	/	/
CCCN1CCN(CCNC(=O)Nc2cc(OC)cc(OC)c2)CC1	-10.2%	15.5%	-16.0%	2.1%[59 µM]	/	-10.3%
CC(C)(C)c1cc(/C=C(\C#N)C(=O)Nc2ccccc2)cc(C(C)(C)C)c1O	-31.2%	/	/	/	/	/
COc1ccc(NC(=O)Cn2c(C)cc(=O)c3ccccc32)cc1	1.1%	43.6%	0.3%	16.9%	?	0.3%
COc1ccccc1-n1c(SCC(=O)NC(C)C)nc2ccsc2c1=O	-10.0%	/	/	/	/	/
CSc1c2c(nc3ncnn13)CCC2	-0.2%	-1.4%	-10.1%	15.2%[59 µM]	-12.1%	4.1%
CC1CCCCN1C(=O)Cn1cnc2cc([N+](=O)[O-])ccc2c1=O (configuration not stated)	i	-14.3%	14.1µM*	-5.9%	9.47µM*	?
CCCCOCCCNC(=O)C[C@H]1C[C@@]2(C(=O)OC)C(=C[C@H](COCc3ccccc3)O[C@@H]2C)N(Cc2ccc3c(c2)OCO3)C1=O	-17.4%	/	/	/	/	/
O=c1c2ccccc2c(=O)n(-c2ccccc2)n1-c1ccccc1	-3.7%	24.4%	-8.9%	/	8.0%	/
COc1cc(C2c3cc4c(cc3C(O)C3COCC23)OCO4)cc(OC)c1OC (configuration not stated)	?	-7.2%	-25.5%	/	-13.4%	/
Cc1[nH]n(C(N)=S)c(=O)c1N=Nc1ccc([N+](=O)[O-])cc1Cl	10µM*	?	?	25.1µM*	-20.6%	28.2µM*
Cc1ccc(C(=O)Nc2ccc(N3CCN(C)CC3)cc2)cc1C	5.6%	4.0%	-26.2%	70.8µM*	-6.6%	-37.1%
COc1cc2c(cc1OC)C1=C(C#N)CCC(=NC(=O)c3ccco3)N1CC2	-7.3%	40.3%	-4.5%	-2.0%	-19.5%	0.9%
CC1CCCC(NC(=S)NC(=O)c2ccccc2Br)C1C (configuration not stated)	22.4µM*	38.6%	4.3%	30.5%[59 µM]	1.7%	30.7%
CCCCN(CCCC)Cc1cc(=O)oc2ccc3ccccc3c12	35.5µM*	/	/	/	-6.2%	/
Brc1ccc(-c2cn3c4ccccc4nc3n2CCCN2CCCC2)cc1	10µM*	/	/	/	/	/
COc1cc(/C=N/NC(=O)CC2(C)OCCO2)cc(Br)c1O	0.8%	25.3%	-6.8%	-36.0%	0.3%	4.1%
CCOC(=O)c1c(C)[nH]c(C(=O)NNC(=O)c2ccc(C(C)(C)C)cc2)c1C	-1.9%	25.4%	-20.5%	-5.3%	-4.1%	-22.2%
